High-throughput results (PubChem)
In the library only some 2.4% were active in any assay of this set; here they are far more common.
TLR4-MyD88 BLA: inhibitors of TLR4-MyD88 association in cells, primary screen, cell-based, HeLa CL3-4, BLA complementation, FRET ratio; hit rate 0.18% among 200,000; Toll-like receptor 4 (Homo sapiens) + Myeloid differentiation primary response protein …; HeLa CL3-4 TLR4/MyD88 BLA complementation; inhibition, % at 8.4 µM; AID 861, 2007; in the data active means inhibition above about 25%
HTR2A ag: mouse Htr2a agonists via beta-arrestin recruitment, primary screen, cell-based, luminescence | AID 624169, 2012 | hit rate 0.66% among 360,000 | CHO-K1 mHTR2A beta-arrestin complementation; percent of 30 µM serotonin response | activation, % at 7.6 µM;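 active means activation above a run cutoff, the mean activation of all tested compounds plus 3 SD, cut at about 14% in these data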
TLR9-MyD88 block: inhibitors of TLR9-MyD88 association in cells, primary screen, cell-based, CHO, BLA complementation, fluorescence; CCF4 FRET ratio; inhibition, % at 4.98 µM; hit rate 0.21% among 340,000; Toll-like receptor 9 (Homo sapiens) + Myeloid differentiation primary response protein …;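 active means inhibition above the mean over all tested compounds plus 3 SD, cut at about 21% in these data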
ABHD5 PLIN5 PPI: ABHD5-PLIN5 interaction inhibitors, primary screen, cell lysate, split luciferase complementation, luminescence. inhibition, % at 4 µM. hit rate 0.78% among 360,000. Perilipin-5 (Homo sapiens) + 1-acylglycerol-3-phosphate O-acyltransferase ABHD5 (Homo …. Split G. princeps luciferase complementation, 4 h;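 active means inhibition above the mean inhibition across every tested compound plus 3 SD, cut at about 22% in these data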
NOD2-RIPK2 inh: NOD2-RIPK2 binding disruptors in cells, primary screen, fluorescence, CHO cells, BLA complementation. CCF4 ratio. inhibition, % at 4.98 µM. AID 624267, 2012. hit rate 0.38% among 360,000; in the data active means inhibition above about 21%
CRFR2-BP antag: antagonists of CRF-BP/CRF-R2 complex, primary screen, cell-based, HEK293, calcium dye fluorescence, uHTS; hit rate 0.59% among 350,000; CRF-induced calcium fluorescence; inhibition, % at 11.8 µM;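 active means inhibition of the ligand-induced calcium signal above about 50% at the single tested concentration, limit read from the data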
Each line names hits and unclear results; the compound was inactive in the other large screens.

C/C(=N\NC(=O)C(C)Oc1ccc([N+](=O)[O-])cc1)c1ccccn1 (stereo not drawn)	CRFR2-BP antag 55.4
C/C(=N\NC(=O)c1cc(Cl)ccc1O)c1ccc(Br)s1	CRFR2-BP antag 51.5
O=C(NNc1ncnc2c1cnn2-c1ccc(F)cc1)c1ccco1	CRFR2-BP antag 68 (no result: TLR4-MyD88 BLA)
Cc1cc(F)ccc1C(O)c1ncc(-c2cccc(OCc3ccccc3)c2)[nH]1 (stereo not drawn)	none (no result: TLR4-MyD88 BLA, TLR9-MyD88 block, CRFR2-BP antag)
C[C@H](NC(=O)[C@@H]1CCCN1C(=O)[C@@H]1CCCN1)c1ccccc1	none (no result: TLR4-MyD88 BLA, TLR9-MyD88 block, CRFR2-BP antag)
CCC(=O)N1CCCc2cc(S(=O)(=O)N3CCN(c4ncccn4)CC3)ccc21	HTR2A ag 21.4
O=c1cc(-c2c(F)c(F)c(F)c(F)c2F)oc2ccccc12	none
C#CCOCCOCCOCCNc1nc(N2CCN(C(=O)CCCCCCCCCCNC(=O)[C@@H](CCSC)n3cc(CCO)nn3)CC2)nc(N2CCN(C(=O)CCCCCCCCCCNC(=O)[C@H](CCC(=O)O)n3cc(CCCCCN)nn3)CC2)n1	ABHD5 PLIN5 PPI 41.3 (no result: TLR4-MyD88 BLA)
Cc1ccc(S(=O)(=O)NCCC(=O)O)cc1	none
O=C(COc1ccc(S(=O)(=O)NC2CCCCC2)cc1Cl)NCc1cccnc1	CRFR2-BP antag 80
N#CNC(=Nc1ccccc1)SCc1ccc(C(=O)O)cc1	none
Cc1ccc2c(c1)C1(SC(C)C(=O)N1c1ccc(Cl)cc1)C(=O)N2 (stereo not drawn)	none (no result: TLR4-MyD88 BLA, TLR9-MyD88 block, CRFR2-BP antag)
COc1cccc(C2=CC(c3ccccc3)n3nnnc3N2)c1 (stereo not drawn)	none
COc1ccc(N(CC(=O)NCCc2ccc(OC)c(OC)c2)S(=O)(=O)c2c(C)noc2C)cc1	CRFR2-BP antag 107.9 (no result: TLR4-MyD88 BLA)
OCC[C@@H]1C[C@H](O)[C@@H](O)[C@@]2(OCc3cc(C(F)(F)F)ccc32)O1	none (no result: TLR4-MyD88 BLA)
C#CCOCCOCCOCCNc1nc(N2CCOCC2)nc(N2CCN(C(=O)CCCCCCCCCCNC(=O)[C@H](CO)n3cc(CCCSC)nn3)CC2)n1	none (no result: TLR4-MyD88 BLA)
CNS(=O)(=O)c1cccc(C(=O)NCC(c2ccco2)N(C)C)c1 (stereo not drawn)	CRFR2-BP antag 111 (no result: TLR4-MyD88 BLA)
COc1ccccc1Nc1nc(N)nc(CSC(=S)N2CC(C)CC(C)C2)n1 (stereo not drawn)	CRFR2-BP antag 53.0
O=C(NCc1ccccc1)c1cccc(S(=O)(=O)N2CCOCC2)c1	none
COc1ccc(OC)c(-c2cc(C(=O)O)c3cc4ccccc4cc3n2)c1	CRFR2-BP antag 50.1 (no result: TLR4-MyD88 BLA)
Cc1ccccc1CN(C)C(=O)COC(=O)c1ccc2[nH]c(C)c(C)c2c1	CRFR2-BP antag 64 (no result: TLR4-MyD88 BLA)
Cc1ccc(S(=O)(=O)N2CCN(C(=O)COC(=O)c3ccccc3Cl)CC2)c(C)c1	HTR2A ag 16.6 (no result: TLR4-MyD88 BLA)
Cc1[nH]n(-c2ccccc2)c(=O)c1N=Nc1ccccc1O	none
COc1ccc(S(=O)(=O)N2CCCC(C(=O)NCc3ccncc3)C2)cc1 (stereo not drawn)	CRFR2-BP antag 55.8
COc1ccc(OCCN2C(=O)c3ccccc3C2=O)cc1	none
Cc1ccc(C(=O)c2cc([N+](=O)[O-])ccc2N2CCOCC2)cc1C	none
CCOC(=O)C1(C)CCN1C(=O)c1ccc(OC)c(OC)c1 (stereo not drawn)	none (no result: TLR4-MyD88 BLA, TLR9-MyD88 block, CRFR2-BP antag)
CCCCOC(=O)Oc1ccc2c(=O)c(Oc3cccc(C)c3)coc2c1	CRFR2-BP antag 56
O=C(Nc1ccc(F)cc1)C(c1cccc(F)c1)N1CCN(C(=O)c2ccco2)CC1 (stereo not drawn)	none (no result: TLR4-MyD88 BLA, TLR9-MyD88 block, CRFR2-BP antag)
Cc1cccc(NC(=O)C2CCN(S(=O)(=O)c3c(C)noc3/C=C/c3ccco3)CC2)n1	ABHD5 PLIN5 PPI 23.0
CN(C(=O)CN1C(=O)NC2(CCc3ccccc32)C1=O)C1CCCCC1 (stereo not drawn)	none (no result: TLR4-MyD88 BLA, TLR9-MyD88 block)
Clc1ccc(-c2nnc(CSc3nnc(-c4cccs4)o3)o2)cc1	CRFR2-BP antag 54.2
O=C(CSc1nnnn1-c1ccc(Cl)cc1)Nc1cccnc1Cl	none
COCC(=O)N[C@H]1CC[C@@H](CC(=O)NCc2ccccc2OC)O[C@@H]1CO	none (no result: TLR4-MyD88 BLA, TLR9-MyD88 block, CRFR2-BP antag)
CC1CCCC(C)N1C(=O)CN1C(=O)NC2(CCCCCC2)C1=O (stereo not drawn)	none (no result: TLR4-MyD88 BLA)
Cc1nn(-c2ccccc2)c(Cl)c1/C=N/Nc1ccc(S(=O)(=O)Nc2ccccc2C(=O)O)cc1[N+](=O)[O-]	CRFR2-BP antag 74.0
CN(Cc1cnn(-c2ccc(F)cc2)c1)C(=O)[C@H]1O[C@@H](n2ccc(=O)[nH]c2=O)[C@H](O)[C@@H]1O	none (no result: TLR4-MyD88 BLA, TLR9-MyD88 block, CRFR2-BP antag)
Cc1ccccc1Cn1ccc(NC(=O)c2cc3ncc(Br)cn3n2)n1	CRFR2-BP antag 66
CCOc1cccc2sc(N(CCN(C)C)C(=O)c3cc4ccccc4cc3OC)nc12	ABHD5 PLIN5 PPI 23.0 (no result: TLR4-MyD88 BLA)
CCN(C(=O)CN1C(=O)S/C(=C\c2ccc(F)cc2)C1=O)C1CCS(=O)(=O)C1 (stereo not drawn)	ABHD5 PLIN5 PPI 22.6 (no result: TLR4-MyD88 BLA)
COC1=CC(=O)OC(c2ccccc2)C1 (stereo not drawn)	none (no result: TLR4-MyD88 BLA, TLR9-MyD88 block, CRFR2-BP antag)
Cc1noc(/C=C/N(C)C)c1S(=O)(=O)N1CCC(C(=O)Nc2ccc(Cl)cc2)CC1	CRFR2-BP antag 90.3 (no result: TLR4-MyD88 BLA)
C#CCNC(=O)C1=C[C@H](c2ccc3c(c2)OCO3)[C@@H](CCCO)[C@H](OCC)O1	CRFR2-BP antag 81
O=C(CC(Nc1ccccc1)C(=O)O)c1ccccc1 (stereo not drawn)	ABHD5 PLIN5 PPI 23 (no result: TLR4-MyD88 BLA)
CC1CCN(C(=S)SCc2nc(N)nc(Nc3ccccc3)n2)CC1	none (no result: TLR4-MyD88 BLA)
CCOC(=O)C1=C(CSc2nc3c(cc2C#N)CCC3)OC(N)=C(C#N)C1c1ccccc1 (stereo not drawn)	none
CC(C)(C)C(=O)Cn1ncc(Cl)c(Cl)c1=O	none
CCCn1nc([N+](=O)[O-])c(C(C#N)c2nc3ccccc3o2)c(Cl)c1=O (stereo not drawn)	CRFR2-BP antag 74
O=C(c1ccco1)N1CCN(Cc2cccnc2)CC1	none
C=CCOc1ccc(C=NNc2ccc(S(=O)(=O)Nc3ccccc3C(=O)O)cc2[N+](=O)[O-])cc1OC	CRFR2-BP antag 66.8 (no result: TLR4-MyD88 BLA)
C[C@H](NC(=O)[C@@H]1CCCN1C(=O)[C@@H]1CCCN1C(=O)OC(C)(C)C)c1ccccc1	none (no result: TLR4-MyD88 BLA, TLR9-MyD88 block, CRFR2-BP antag)
CNC(=O)C[C@H]1C(=O)N(C2CCCCC2)C[C@@H]1c1ccc(Br)cc1	none (no result: TLR4-MyD88 BLA)
O=C(COC(=O)c1ccc([N+](=O)[O-])s1)NCCc1ccccc1	HTR2A ag 17 (no result: TLR4-MyD88 BLA)
N#CCc1ccc(NS(=O)(=O)c2cccs2)cc1	CRFR2-BP antag 111.5
Cc1nn(Cc2ccccc2Cl)c(C)c1NC(=O)c1nc2ncccn2n1	CRFR2-BP antag 58
